hNpr1 antagonist = human Npr1 receptor antagonism | P16066 | HEK293 hNpr1 GloSensor cGMP, ANP-stimulated luminescence | Potency, µM (highest dose often 46.3 µM), inactives show at the highest dose activity change, negative = inhibition, actives largely listed as inhibitors | 1.6% of 76,000 active | AID 1347048; calls by dose curve; also: nearly all actives have a fitted effect of over 60% in size
Target sequence (P16066 whole entry, looked up): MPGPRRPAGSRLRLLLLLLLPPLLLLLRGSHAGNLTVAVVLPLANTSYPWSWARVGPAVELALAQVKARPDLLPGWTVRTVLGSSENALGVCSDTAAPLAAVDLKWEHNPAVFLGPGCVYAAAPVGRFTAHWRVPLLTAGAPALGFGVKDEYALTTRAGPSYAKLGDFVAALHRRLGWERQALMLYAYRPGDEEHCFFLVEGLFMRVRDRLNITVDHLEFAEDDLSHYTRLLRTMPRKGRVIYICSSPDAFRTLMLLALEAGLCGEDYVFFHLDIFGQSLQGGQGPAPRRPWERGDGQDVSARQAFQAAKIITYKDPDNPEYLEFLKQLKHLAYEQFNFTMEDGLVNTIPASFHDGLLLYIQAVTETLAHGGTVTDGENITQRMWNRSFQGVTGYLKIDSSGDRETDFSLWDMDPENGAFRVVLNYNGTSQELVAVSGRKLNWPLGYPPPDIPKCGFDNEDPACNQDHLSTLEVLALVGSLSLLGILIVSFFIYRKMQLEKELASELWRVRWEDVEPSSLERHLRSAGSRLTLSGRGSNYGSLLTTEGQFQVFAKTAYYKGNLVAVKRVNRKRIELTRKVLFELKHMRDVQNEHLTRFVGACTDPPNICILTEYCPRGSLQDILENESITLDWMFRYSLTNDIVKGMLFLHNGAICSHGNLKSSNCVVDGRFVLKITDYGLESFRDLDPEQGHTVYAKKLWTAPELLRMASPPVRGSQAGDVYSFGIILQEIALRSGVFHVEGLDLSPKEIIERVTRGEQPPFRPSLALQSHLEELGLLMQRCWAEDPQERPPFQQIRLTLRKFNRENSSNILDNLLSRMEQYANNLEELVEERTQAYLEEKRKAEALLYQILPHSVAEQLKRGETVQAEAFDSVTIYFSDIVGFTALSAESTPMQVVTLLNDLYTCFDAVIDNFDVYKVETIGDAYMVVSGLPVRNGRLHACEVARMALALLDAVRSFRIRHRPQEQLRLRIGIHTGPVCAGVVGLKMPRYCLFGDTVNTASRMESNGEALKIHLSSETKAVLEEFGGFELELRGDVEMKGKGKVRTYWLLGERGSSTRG
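HEK293 cells stably expressing human Npr1 and cGMP GloSensor pGS-40F, loaded 2 h with 2% GloSensor reagent, given compound 30 min at room temperature. Luminescence read before and 20 min after 0.1 nM hNppA.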
3T3 cytotox = kills NIH 3T3 cells. Potency, µM (titrated, usually from 96.7 µM), without a hit: top-dose activity change, negative = cytotoxicity, usual class: inhibitors. 4.3% of 94,000 active. AID 1345082. NIH 3T3 viability, CellTiter-Glo ATP luminescence, 48-72 h; also: nearly all actives have a fitted effect of over 55% in size
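Viability of NIH 3T3 cells after 48 or 72 hr compound treatment at 37 °C was assessed by CellTiter-Glo, with luminescence imaged following a 10 min room-temperature step.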
HEK cytotox = HEK 293 cell cytotoxicity | HEK 293 viability, ATP luminescence (CellTiter-Glo), 48-72 h | Potency, µM (series often up to 115 µM), inactives show top-dose activity change, negative = cytotoxicity, most hits filed as inhibitors | 6.6% of 94,000 active | AID 1345083; also: nearly all actives have a fitted effect of over 60% in size
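ATP-coupled CellTiter-Glo luminescence served as viability read-out, recorded 10 min after reagent addition at room temperature. HEK 293 cells, 250 cells/well, had been incubated with pintool-transferred compound for 48 or 72 hr at 37 degree Celsius.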
Luciferase inh = Photinus pyralis luciferase inhibition; purified P. pyralis luciferase, luminescence, biochemical; Potency, µM (titrated, usually from 115 µM), actives largely listed as inhibitors; P08659; AID 1347043; 2.5% of 76,000 active; also: nearly all actives have a fitted effect of over 65% in size
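Purified P. pyralis luciferase (10nM final) in 50mM Tris acetate pH 7.5, 10mM Mg acetate, 0.01% Tween-20, 0.05% BSA with 10uM D-luciferin and 10uM ATP. Compounds titrated qHTS. Luminescence imaged on CCD.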
GPT2 inh = inhibitors of human GPT2 alanine aminotransferase; Potency, µM (doses to about 57.7 µM), without a hit: at the highest dose activity change, negative = inhibition, most hits filed as inhibitors; Recombinant GPT2, coupled pyruvate oxidase/HRP Amplex Red fluorescence; 0.25% of 100,000 active; also: nearly all actives have a fitted effect of over 60% in size
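Inhibition is scored from Amplex Red fluorescence generated when pyruvate oxidase and HRP act on pyruvate released by GPT2. Reactions contain 10ng/uL enzyme, 250uM a-KG and 2mM L-alanine and run 30 min at room temperature.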
Active calls of the source: *; i = inactive; ? = inconclusive; · = no result shown; ! = not confirmed by another sample; [ ] = another dose, or the depositor's remark. In the library only some 10% were active in any assay of this set; here they are far more common. Unless noted, calls follow the shape of the dose curve; as a rule, active = well fitted curve in the direction sought with a large enough effect; inconclusive = small, poorly fitted or top-dose-only effect, or another doubt; inactive = no such curve, though single readings can be large; an effect the other way counts as inactive or inconclusive. % is scaled to controls: 0 for no effect and ±100 for the full control effect; potency is read from the fitted curve at half-maximal effect.

SMILES	hNpr1 antagonist	3T3 cytotox	HEK cytotox	Luciferase inh	GPT2 inh
O=C(O)CN1CCCc2nc(-c3ccccc3)ncc2C1=O	5%	i	i	i	i
O=C1NCc2ccccc2CC12CCN(Cc1cnc3ccccc3c1)CC2	·	-18%	?	·	1%
CCN(CC)C(=O)c1cccc(-c2ccc(OCCn3ccnc3)cc2)c1	-25%	?	45µM*	i	-2%
CN1CC(=O)N(C2CCC2)Cc2c(NC3CCNCC3)ncnc21	·	i	i	·	i
O=C(Nc1ncc(-c2cccc(F)c2)c2c1OCC2)c1ccncc1	4%[70.6 µM]	?	-26%[172 µM]	i	0%[88.5 µM]
COCC(=O)N[C@H]1C[C@@H](Cc2cc(CN(C)c3ccccc3)on2)C1(C)C	-17%[70.6 µM]	?	45µM*	i	?
Cc1cccc(C(=O)N2CCCN(C)c3ccccc32)c1	-2%	?	?	i	-3%
COc1ccccc1-c1ccc(CN2CCC(NC(=O)Cc3ccccn3)C2)cc1 (centres undefined)	·	?	?	·	i
COc1ccc(C2Cn3nnc(C(=O)N4CCN(C(=O)c5cc(F)ccc5Cl)CC4)c3CO2)cc1 (centres undefined)	13µM*	?	?	i	i
COc1ccc(-c2cnc3[nH]cc(CC(=O)NC4CCC(O)CC4)c3c2)cc1 (centres undefined)	-8%[70.6 µM]	25µM*	?	i	?
Cc1ccc(CN2CCCC(CNS(=O)(=O)C3CC3)C2)cc1C (centres undefined)	7%	-2%	2%	i	-2%[11.5 µM]
CC(=O)c1ccc(NC(=O)CN2C(=O)NC3(CCC(C)CC3)C2=O)cc1 (centres undefined)	2%	-25%	-26%	i	-6%
O=C1NC(=NC2CCCC2)C2(CCN(Cc3cccnc3)CC2)N1c1cc(F)cc(F)c1	·	32µM*	i	·	2%
c1ccc(CNC[C@H]2Cn3c(-c4ccc5c(c4)OCCO5)cnc3CO2)cc1	-23%[70.6 µM]	-22%[138 µM]	?	i	-10%[88.5 µM]
Cc1ccc(CN2CCc3ncc(C(=O)NCCOc4ccccc4)n3CC2)o1	-10%[70.6 µM]	35µM*	50µM*	i	i
Cc1ccccc1C(=O)N1CCC(N2C(=O)c3c(c(C)nn3-c3ccccc3)C2C2CC2)C1 (centres undefined)	·	?	28µM*	·	·
Cn1cc(CN2C[C@@H](F)[C@@H](OCc3nc4ccccc4[nH]3)C2)c2ccccc21	-4%[70.6 µM]	?	100µM*	i	-2%[88.5 µM]
COCCOC(=O)C1=C(C)N=C2SC=C(CC(=O)N3CCOCC3)N2C1c1cccc(OC)c1 (centres undefined)	-16%	-28%	?	i	i
CS(=O)(=O)N1CCC(OC2CCN(C(=O)Nc3ccc4c(c3)OCCO4)CC2)CC1	1%	-6%	-3%	35µM*	-1%
O=C(NCc1ccc(Cl)cc1)c1ccc2nnc(C3CCCC3)n2c1	·	32µM*	?	·	-40%
O=C(NCCc1ccccc1)NCC1CCC(=O)N(Cc2ccccc2)CC1 (centres undefined)	·	-23%	-5%	·	-2%
COc1ncc(-c2ccnc(-c3nnc(C)n3CCN3CCOCC3)c2)cn1	7%[70.6 µM]	?	0%[172 µM]	i	-5%[88.5 µM]
O=C(NCC(F)F)C1CCCCN1Cc1ccc(-c2ccsc2)cc1 (centres undefined)	·	?	40µM*	·	i
O=c1[nH]c2cc(-c3nc(-c4cccnn4)no3)ccc2n1C1CCC(O)CC1 (centres undefined)	5%	-27%	?	i	i
Cc1nn2c(c1-c1ccccc1-c1ccccc1)N(Cc1ccc(C(=O)O)s1)CCC2	2%[70.6 µM]	-9%[138 µM]	?	i	-11%[88.5 µM]
SMILES	hNpr1 antagonist	3T3 cytotox	HEK cytotox	Luciferase inh	GPT2 inh
CC1=C[C@@H](CN2CCC(CO)CC2)[C@H](C(C)C)C[C@H]1Cc1nnc(-c2cccnc2)o1	2%[70.6 µM]	-30%[174 µM]	?	i	i
O=C(c1cc(F)ccc1F)N1CCC(n2cc(-c3nc(-c4ccccc4)no3)nn2)C1 (centres undefined)	-24%	?	?	i	i
COCc1nc(C2CC(N)C2)cc(N(C)Cc2csc(C(C)C)n2)n1 (centres undefined)	0%	-27%	-10%	i	3%[11.5 µM]
O=C(Nc1cccc(C(F)(F)F)c1)c1nc2c(o1)CCN(Cc1nccs1)CC2	35µM*	?	?	16µM*	1%[88.5 µM]
COc1ccc(-c2[nH]nc3ncc(C(=O)NCc4ccc(F)cc4)nc23)c(C)c1	-19%[70.6 µM]	22µM*	32µM*	i	i
CC(C)Cc1noc(-c2ccc(N3CCCC(C(C)(C)O)C3)nc2)n1 (centres undefined)	-11%	?	?	i	?
Cc1ccc(OCc2nc(C3CCCN3C(=O)NC(C)C)no2)cc1 (centres undefined)	-1%	-16%	-30%	i	i
COc1ccc(C(=O)NCC(=O)N2CCCCCCNC(=O)CC2c2ccccc2)c(OC)n1 (centres undefined)	-3%	-18%	-4%	i	5%
CC(NC(=O)c1cc(-c2ccncc2)cn1C)c1ccc(F)cc1 (centres undefined)	-10%	-24%	79µM*	i	-3%
CN(Cc1ccccc1)C(=O)C[C@@H]1CCNC[C@@H]1Cc1cc(-c2ccc(F)cc2)on1	-23%[70.6 µM]	32µM*	35µM*	i	i
COc1ccc(CCNC(=O)c2cc(-c3ccc(OC)cc3)nc3c2cnn3C)cc1	·	?	?	·	i
Cc1nn2c(c1-c1ccccc1Oc1ccccc1)N(Cc1cccc(C(=O)O)c1)CCC2	?	?	?	?	2%[88.5 µM]
Cc1c(Cl)c(C(=O)N2CCCC(C)(Cc3ccc4c(c3)OCO4)C2)nn1C (centres undefined)	-23%	?	?	32µM*	-7%
COC(=O)CNC(=O)[C@@H]1CCCN1C(=O)c1cccc(-c2ccccc2OC)c1	·	-11%	?	·	i
CC1(C(=O)NCCCn2ccnc2)CCc2cnc(NCc3ccccc3)nc21 (centres undefined)	4%[70.6 µM]	32µM*	-21%[172 µM]	i	i

Screens deposited in PubChem by National Center for Advancing Translational Sciences (NCATS).
